In ChEMBL document CHEMBL4513137, “CO-ADD screening of University of Manchester (UK) compounds”:
Entries with a potency or affinity are not part of this list.

What follows are compounds tested on Staphylococcus aureus. Settings: Concentration 32 ug.mL-1; ASSAY_TEST Inhibition of Bacterial Growth; detection method Absorption (OD600); MEDIA CAMHB; plate type 384well; NBS; CORNING #3640; time 18 hr.
Work on O=[N+]([O-])c1ccc(-c2ccccc2Nc2ccccc2)c(Cl)c1 yielded an Inhibition of 13.69%.
N#Cc1ccc(-c2ccccc2Nc2ccccc2)cc1 gave an Inhibition of 12.74%.
O=[N+]([O-])c1ccc(-c2ccccc2Nc2ccccc2)cc1F gave an Inhibition of 18.96%.
With O=[N+]([O-])c1ccc(-c2ccccc2Nc2ccccc2)cc1C(F)(F)F the Inhibition was 23.3%.
O=[N+]([O-])c1ccc(-c2cccc3c2[nH]c2ccccc23)cc1 was tested, and the Inhibition was 21.52%.
Compound COc1cccc(N(C)c2cccc(OC)c2-c2ccc([N+](=O)[O-])cc2C)c1 has an Inhibition of 23.07%.
For O=[N+]([O-])c1ccc(-c2ccccc2N(Cc2ccccc2)c2ccccc2)cc1, the Inhibition was 20.79%.
Cc1cc([N+](=O)[O-])ccc1-c1ccccc1N(C)c1ccccc1 was tested, and the Inhibition was -10.68%.
For O=[N+]([O-])c1cc(Cl)c(-c2ccccc2Nc2ccccc2)c(Cl)c1, the Inhibition was 19.61%.
In the case of COc1ccc(Nc2ccccc2-c2ccc([N+](=O)[O-])cc2)cc1, the Inhibition is reported as 17.68%.

Each compound was assayed on Escherichia coli. Settings: Concentration 32 ug.mL-1; ASSAY_TEST Inhibition of Bacterial Growth; detection method Absorption (OD600); MEDIA CAMHB; plate type 384well; NBS; CORNING #3640; time 18 hr.
For Cc1ccccc1Nc1ccccc1-c1ccc([N+](=O)[O-])cc1, the Inhibition was -4.33%.
Work on COc1cccc(Nc2ccccc2)c1-c1c(Cl)cc(Br)cc1Cl yielded an Inhibition of 4.62%.
O=[N+]([O-])c1ccc(-c2c(Nc3ccccc3)cccc2-c2ccccc2)cc1 was tested, and the Inhibition was -0.69%.
Compound COc1cc([N+](=O)[O-])ccc1-c1ccccc1Nc1ccccc1 has an Inhibition of -2.88%.
Compound Cc1cc(C)c(Nc2ccccc2-c2ccc([N+](=O)[O-])cc2)c(C)c1 has an Inhibition of 1.23%.
Cc1cccc(C)c1Nc1ccccc1-c1ccccc1[N+](=O)[O-] was tested, and the Inhibition was 4.01%.
O=[N+]([O-])c1ccc(-c2c(Nc3ccccc3)ccc3ccccc23)cc1 gave an Inhibition of -0.39%.
Compound COc1cccc(Nc2ccccc2)c1-c1ccc([N+](=O)[O-])cc1 has an Inhibition of 7.82%.
For c1ccc(Nc2ccccc2-c2ncccn2)cc1, the Inhibition was 1.3%.
For O=[N+]([O-])c1ccc(-c2ccccc2Nc2ccccc2)cc1, the Inhibition was 3.34%.
O=[N+]([O-])c1ccc(-c2ccccc2Nc2ccccc2Br)cc1 showed an Inhibition of -1.08%.
COc1cc([N+](=O)[O-])ccc1-c1c(Nc2ccccc2)cccc1OC was tested, and the Inhibition was 7.58%.
With CC(=O)c1ccc(-c2ccccc2Nc2ccccc2)cc1 the Inhibition was 6.5%.
In the case of O=[N+]([O-])c1ccc2c3ccccc3n(-c3ccccc3)c2c1, the Inhibition is reported as -9.21%.
In the case of CC[C@@H](Nc1ccccc1-c1c(Cl)cc(Br)cc1Cl)c1ccccc1, the Inhibition is reported as 4.43%.
CN(c1ccccc1)c1ccccc1-c1ccc([N+](=O)[O-])cc1 was tested, and the Inhibition was -0.45%.
For Clc1cc(Br)cc(Cl)c1-c1ccccc1Nc1ccccc1, the Inhibition was -3.79%.
Compound O=[N+]([O-])c1ccc(-c2ccccc2Nc2ccccc2)c(Cl)c1 has an Inhibition of -8.34%.
Compound N#Cc1ccc(-c2ccccc2Nc2ccccc2)cc1 has an Inhibition of -6.88%.
O=[N+]([O-])c1ccc(-c2ccccc2Nc2ccccc2)cc1F showed an Inhibition of 3.69%.
For O=[N+]([O-])c1ccc(-c2ccccc2Nc2ccccc2)cc1C(F)(F)F, the Inhibition was 4.01%.
O=[N+]([O-])c1ccc(-c2cccc3c2[nH]c2ccccc23)cc1 gave an Inhibition of 3.84%.
Compound COc1cccc(N(C)c2cccc(OC)c2-c2ccc([N+](=O)[O-])cc2C)c1 has an Inhibition of 1.91%.
In the case of O=[N+]([O-])c1ccc(-c2ccccc2N(Cc2ccccc2)c2ccccc2)cc1, the Inhibition is reported as 4.24%.
Cc1cc([N+](=O)[O-])ccc1-c1ccccc1N(C)c1ccccc1 was tested, and the Inhibition was 0.54%.
O=[N+]([O-])c1cc(Cl)c(-c2ccccc2Nc2ccccc2)c(Cl)c1 was tested, and the Inhibition was -7.56%.
COc1ccc(Nc2ccccc2-c2ccc([N+](=O)[O-])cc2)cc1 was tested, and the Inhibition was -1.45%.
